This note sets out measurements from PubChem BioAssay (EPA / NIEHS).

Records with an inconclusive call do not appear. Activity calls are given as the source filed them. The calls were made as follows: active = hit-call score of the fitted dose curve at least 0.9, where 1 is the maximum; inconclusive = response in the unintended direction; inactive = score below 0.9.

Experiment [1] is described as follows: TOX21_p53_BLA_p2_viability: Viability Assessment in the Tox21 HCT-116 p53 Agonism Beta-lactamase Assay, Phase 2 (AID 2283591).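 Also: compound exposure lasted 16 h at 37 °C; actives lower the ATP signal meaning cytotoxicity.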 In a few lines:
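HCT116 p53-bla cells, 4000/well, dosed after 5 h plating (217-fold dilution of DMSO stocks) and incubated 16 h at 37C. Viability taken as cellular ATP by CellTiter-Glo luminescence after 30 min RT; signal loss marks cytotoxicity.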

The target of experiment [2] is Cellular tumor antigen p53 (Homo sapiens) (UniProt P04637). In words: TOX21_p53_BLA_p2_ratio: Tox21 HCT-116 p53 Agonism Beta-lactamase Assay, Ratio, Phase 2 (AID 2283592). In a few lines:
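Plated HCT116 p53-bla cells (4000/well) received compound after 5 h, then 16 h at 37C/5% CO2. CCF4-AM added, 2 h RT. Ratio of 460 to 530 nm emission taken as the p53 reporter signal.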

Experiment [3] in a line: TOX21_p53_BLA_p3_viability: Viability Assessment in the Tox21 HCT-116 p53 Agonism Beta-lactamase Assay, Phase 3 (AID 2283593).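 Also: cells exposed to compound for 16 h before reading.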 A digest of the protocol:
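HCT116 cells, 4000/well, dosed 5 h after plating by pin transfer (217-fold dilution from DMSO stock) and incubated 16 h at 37C, 5% CO2. Viability read as ATP luminescence with CellTiter-Glo after 30 min at room temperature.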

Experiment [4] addresses Cellular tumor antigen p53 (Homo sapiens) (UniProt P04637). In words: TOX21_p53_BLA_p3_ratio: Tox21 HCT-116 p53 Agonism Beta-lactamase Assay, Ratio, Phase 3 (AID 2283596). In a few lines: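 Cells were seeded at 4000/well, rested 5 h at 37C, then dosed with DMSO compound solutions (217-fold dilution) for 16 h. CCF4-AM substrate was loaded for 2 h at room temperature, and the 460/530 nm emission ratio was fitted for gain of signal versus DMSO.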

A short description of experiment [5]: TOX21_p53_BLA_p4_viability: Viability Assessment in the Tox21 HCT-116 p53 Agonism Beta-lactamase Assay, Phase 4 (AID 2283597).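 Also: hits lower the luminescence signal meaning cytotoxicity.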 A digest of the protocol: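 Readout: ATP luminescence (CellTiter-Glo), measured 30 min after reagent addition at RT. The reagent followed a 2 h CCF4-AM incubation, and the cells had been exposed to compound for 16 h at 37C.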
In experiment [6] the target is Cellular tumor antigen p53 (Homo sapiens) (UniProt P04637). In words: TOX21_p53_BLA_p5_ratio: Tox21 HCT-116 p53 Agonism Beta-lactamase Assay, Ratio, Phase 5 (AID 2283599). A digest of the protocol: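 HCT-116 p53-bla cells (4000/well) plated 5 h, dosed with compound (217-fold DMSO dilution) for 16 h at 37 C; CCF4-AM substrate 2 h at room temperature. Activity is the 460/530 nm emission ratio (405 nm excitation), fitted in gain-of-signal direction versus DMSO.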
Chain of Cellular tumor antigen p53 (Homo sapiens) (P04637 whole entry, looked up): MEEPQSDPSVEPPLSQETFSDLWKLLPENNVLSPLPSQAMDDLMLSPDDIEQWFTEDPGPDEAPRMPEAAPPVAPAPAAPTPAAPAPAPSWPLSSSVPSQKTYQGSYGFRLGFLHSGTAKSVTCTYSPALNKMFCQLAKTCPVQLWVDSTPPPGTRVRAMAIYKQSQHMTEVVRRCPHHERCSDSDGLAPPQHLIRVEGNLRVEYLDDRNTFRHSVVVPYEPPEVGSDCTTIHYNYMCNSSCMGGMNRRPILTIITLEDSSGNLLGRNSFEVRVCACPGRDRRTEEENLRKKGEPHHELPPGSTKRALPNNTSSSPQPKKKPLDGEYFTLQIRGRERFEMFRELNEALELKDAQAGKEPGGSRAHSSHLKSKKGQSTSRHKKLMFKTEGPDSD

Experiment [7] in a line: TOX21_p53_BLA_p5_viability: Viability Assessment in the Tox21 HCT-116 p53 Agonism Beta-lactamase Assay, Phase 5 (AID 2283600). A digest of the protocol:
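Workflow: seed 4000 cells per well, wait 5 h, add compounds (DMSO, 217-fold dilution), incubate 16 h, load CCF4-AM 2 h, add CellTiter-Glo, read luminescence after 30 min.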

Experiment [8] addresses Cellular tumor antigen p53 (Homo sapiens) (UniProt P04637). Kind of experiment: TOX21_p53_BLA_p4_ratio: Tox21 HCT-116 p53 Agonism Beta-lactamase Assay, Ratio, Phase 4 (AID 2283601). In a few lines:
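HCT-116 p53 beta-lactamase reporter cells (4000/well) preincubated 5 h, then compound (217-fold dilution of DMSO stock) for 16 h at 37C. CCF4-AM substrate added 2 h at room temperature; 460/530 nm emission ratio fitted upward versus DMSO.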

Take `CO[Si](CCCNc1ccccc1)(OC)OC`: the result in experiment [1], in experiment [2], in experiment [3], in experiment [4], in experiment [5] and in experiment [6] was inactive. In addition, the compound was classed as inactive in experiment [7] and in experiment [8].

Consider `O=C(O)C[C@H](NC(=O)OCc1ccccc1)C(=O)O`, for which the call in experiment [1], in experiment [2], in experiment [3], in experiment [4], in experiment [5] and in experiment [6] was inactive. For the same compound, the compound was called inactive in experiment [7] and in experiment [8].

As for `CC1CC(OC(=O)C(O)c2ccccc2)CC(C)(C)C1` (stereo not drawn), the outcome in experiment [1], in experiment [2], in experiment [3], in experiment [4], in experiment [5] and in experiment [6] was inactive. Further, the call in experiment [7] and in experiment [8] was inactive.

`Cc1ncc(C[n+]2csc(CCOP(=O)(O)O)c2C)c(N)n1`: the compound was called inactive in experiment [1], in experiment [2], in experiment [3], in experiment [4], in experiment [5] and in experiment [6]. The call in experiment [7] and in experiment [8] was inactive.

For the compound `O=C(O)c1ccc(-n2nc(-c3ccccc3O)nc2-c2ccccc2O)cc1`, the outcome in experiment [1], in experiment [2], in experiment [3], in experiment [4], in experiment [5] and in experiment [6] was inactive. The call in experiment [7] and in experiment [8] was inactive.

`C[N+]1([O-])CCOCC1`: the call in experiment [1], in experiment [2], in experiment [3], in experiment [4], in experiment [5] and in experiment [6] was inactive. Also, the compound was called inactive in experiment [7] and in experiment [8].

For orientation: AC50 means the concentration giving half of the maximal activity seen. For `C=CC[C@@H]1/C=C(\C)C[C@H](C)C[C@H](OC)[C@H]2O[C@@](O)(C(=O)C(=O)N3CCCC[C@H]3C(=O)O[C@H](/C(C)=C/[C@@H]3CC[C@@H](O)[C@H](OC)C3)[C@H](C)[C@@H](O)CC1=O)[C@H](C)C[C@@H]2OC`, the AC50 in experiment [1] is 36.5 µM (active); in experiment [5], 35.9 µM (active); in experiment [6], 36.8 µM (active); in experiment [7], 40.5 µM (active). In addition, the result in experiment [2], in experiment [3], in experiment [4] and in experiment [8] was inactive.

`CC[C@H]1OC(=O)C[C@@H](O)[C@H](C)[C@@H](O[C@@H]2O[C@H](C)[C@@H](O[C@H]3C[C@@](C)(O)[C@@H](O)[C@H](C)O3)[C@H](N(C)C)[C@H]2O)[C@@H](CC=O)C[C@@H](C)C(=O)/C=C/C(C)=C/[C@@H]1CO[C@@H]1O[C@H](C)[C@@H](O)[C@@H](OC)[C@H]1OC`: the compound was called inactive in experiment [1], in experiment [2], in experiment [3], in experiment [4], in experiment [5] and in experiment [6]. The compound was called inactive in experiment [7] and in experiment [8].

For `CCNC(=O)N1CCN(CCCC(c2ccc(F)cc2)c2ccc(F)cc2)CC1`, the outcome in experiment [1], in experiment [2], in experiment [3], in experiment [4], in experiment [5] and in experiment [6] was inactive. For the same compound, the compound was called inactive in experiment [7] and in experiment [8].

With `O=C(O)Cc1cn(-c2ccccc2)nc1-c1ccc(Cl)cc1`, the result in experiment [1], in experiment [2], in experiment [3], in experiment [4], in experiment [5] and in experiment [6] was inactive. Moreover, the compound was classed as inactive in experiment [7] and in experiment [8].

Take `CC1=C(/C=C/C(C)=C/C=C/C(C)=C\C=O)C(C)(C)CCC1`: the AC50 was 72.1 µM (active) in experiment [1]; 64.9 µM (active) in experiment [3]; 75.3 µM (active) in experiment [4]; 80.9 µM (active) in experiment [5]; 66.7 µM (active) in experiment [6]; 74.6 µM (active) in experiment [7]. Moreover, the result in experiment [2] and in experiment [8] was inactive.

With `O=C(Nc1ncc([N+](=O)[O-])s1)c1cccs1`, the call in experiment [1], in experiment [4], in experiment [6], in experiment [7] and in experiment [8] was inactive. The AC50 was 25 µM (active) in experiment [2], 8.44 µM (active) in experiment [3] and 13.4 µM (active) in experiment [5].

For the compound `O=C1C=CC(=O)N1`, the compound was classed as inactive in experiment [1] and in experiment [7]. Further, the half-maximal activity concentration (AC50) in experiment [2] is 73.5 µM (active); in experiment [3], 69.8 µM (active); in experiment [4], 70.8 µM (active); in experiment [5], 79.4 µM (active); in experiment [6], 82.4 µM (active); in experiment [8], 70.3 µM (active).

For the compound `C#C[C@]1(O)CC[C@H]2[C@@H]3[C@H](C)CC4=C(CCC(=O)C4)[C@H]3CC[C@@]21C`, the outcome in experiment [1], in experiment [2], in experiment [3], in experiment [4], in experiment [5] and in experiment [6] was inactive. Also, the call in experiment [7] and in experiment [8] was inactive.

As for `Nc1[nH]c(=O)ncc1F`, the outcome in experiment [1], in experiment [2], in experiment [3], in experiment [4], in experiment [5] and in experiment [6] was inactive. The call in experiment [7] and in experiment [8] was inactive.

Consider `Cc1ccc2c(Cl)cc(Cl)c(O)c2n1`, for which the AC50 is 7.81 µM (active) in experiment [1]; 12.2 µM (active) in experiment [3]; 13.7 µM (active) in experiment [5]; 25.9 µM (active) in experiment [6]; 33.1 µM (active) in experiment [8]. Also, the outcome in experiment [2], in experiment [4] and in experiment [7] was inactive.

In the case of `CC[C@H](C)[C@H]1O[C@]2(CC[C@@H]1C)C[C@@H]1C[C@@H](C/C=C(\C)[C@@H](O[C@H]3C[C@H](OC)[C@@H](O[C@H]4C[C@H](OC)[C@@H](O)[C@H](C)O4)[C@H](C)O3)[C@@H](C)/C=C/C=C3\CO[C@@H]4[C@H](O)C(C)=C[C@@H](C(=O)O1)[C@]34O)O2`, the AC50 in experiment [1] is 5.51 µM (active); in experiment [2], 17.6 µM (active); in experiment [3], 6.87 µM (active); in experiment [4], 14.5 µM (active); in experiment [5], 6.4 µM (active); in experiment [6], 8.8 µM (active). Moreover, the AC50 in experiment [7] was 7.23 µM (active); in experiment [8], 9.63 µM (active).

Take `CCN1/C(=C/C=C/c2sc3ccccc3[n+]2CC)Sc2ccccc21`: the result in experiment [1] and in experiment [7] was inactive. Further, the AC50 in experiment [2] is 9.06 µM (active); in experiment [3], 4.58 µM (active); in experiment [4], 23.5 µM (active); in experiment [5], 20 µM (active); in experiment [6], 11.5 µM (active); in experiment [8], 12.9 µM (active).

Turning to `C#C[C@]1(OC(C)=O)CC[C@H]2[C@@H]3CCC4=C/C(=N/O)CC[C@@H]4[C@H]3CC[C@@]21CC`, the AC50 was 37.2 µM (active) in experiment [1]; 40.4 µM (active) in experiment [2]; 38.7 µM (active) in experiment [3]; 42.8 µM (active) in experiment [4]; 38.2 µM (active) in experiment [5]; 40.6 µM (active) in experiment [6]. Also, the AC50 in experiment [7] was 37.1 µM (active); in experiment [8] it was 39.5 µM (active).

For `O=C1C(=O)c2ccccc2C(O)=C1C1CCC(c2ccc(Cl)cc2)CC1` (stereo not drawn), the result in experiment [1], in experiment [3], in experiment [5], in experiment [7] and in experiment [8] was inactive. Further, the AC50 in experiment [2] was 10.3 µM (active); in experiment [4], 1.61 µM (active); in experiment [6] it was 10.3 µM (active).

For `CNCCCC1c2ccccc2C=Cc2ccccc21`, the outcome in experiment [1], in experiment [2], in experiment [3], in experiment [4], in experiment [5] and in experiment [6] was inactive. Moreover, the compound was classed as inactive in experiment [7] and in experiment [8].
